The values that follow come from PubChem BioAssay (NCI).

Some test systems named below: NCI-H23 lung; NCI-H226 lung; NCI-H322M lung; HOP-62 NSCLC; NCI-H460 lung; HOP-92 NSCLC; NCI-H522 lung; A549/ATCC NSCLC; 786-0 renal; COLO 205 colon; DU-145 prostate; K-562 leukemia; MALME-3M melanoma; MDA-MB-231 breast; RXF 393 renal; SF-268 CNS; SF-295 CNS; SF-539 CNS; UACC-257 melanoma; M14 melanoma.
Holding throughout (assay): NCI-60 one-dose screen, 48 h (100 = growth as untreated, 0 = no growth, -100 = all killed)
What all share (settings): 10 µM unless noted

This is part of a sample that, as a whole, favours compounds with a hit. Of some 83,000 tested, about 20% had one in any assay.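 The test compound was applied at a single concentration to cells in 96-well plates for 48 hours, and percent growth was recorded.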 A number with no mark means an inactive call. Calls of active or inactive are those of the source. Rule for the calls: active = growth percent below 10; inactive = the rest.

As to `COc1ccc(-c2nc3sc(-c4ccccc4)cn3n2)cc1`, the growth is 72% in the test with NCI-H23 lung; 76.3% in the test on NCI-H226 lung; 85.8% with NCI-H322M lung; 50.5% with HOP-62 NSCLC; 34.9% with NCI-H460 lung; 67.6% in the test with HOP-92 NSCLC. Also, the growth in the test on NCI-H522 lung is 29.6%; in the test on A549/ATCC NSCLC it was 50.8%; in the test on 786-0 renal it was 88%; with COLO 205 colon, 36.7%; with DU-145 prostate, 83.5%; in the test with K-562 leukemia, 23.8%. The growth in the test on MALME-3M melanoma was 67.6%; in the test on MDA-MB-231 breast, 47%; in the test with RXF 393 renal, 75.3%; in the test on SF-268 CNS, 71.8%; in the test on SF-295 CNS, 61.8%; in the test on SF-539 CNS, 75.2%. For the same compound, the growth was 71.8% in the test with UACC-257 melanoma and 28.4% in the test with M14 melanoma.
`CCC(=O)Nc1ccc(-c2nc(-c3cccc(OC)c3)c(-c3ccnc(Br)c3)[nH]2)cc1`: the growth with NCI-H23 lung is 76.9%; with NCI-H226 lung it was 55.1%; with NCI-H322M lung, 67.4%; in the test on HOP-62 NSCLC, 75.3%; in the test on NCI-H460 lung, 49.4%; in the test with HOP-92 NSCLC it was 61.4%. The growth in the test on NCI-H522 lung is 56.9%; with A549/ATCC NSCLC it was 60.9%; in the test on 786-0 renal it was 40.8%; in the test with COLO 205 colon, 71.2%; in the test with DU-145 prostate it was 70.6%; with K-562 leukemia, 24.1%. In addition, the growth with MALME-3M melanoma was 69.4%; with MDA-MB-231 breast it was 71.8%; in the test with RXF 393 renal it was -22.8% (active); in the test with SF-268 CNS it was 75.8%; with SF-295 CNS, 16.1%; in the test with SF-539 CNS, 51.1%. Moreover, the growth was 74.4% with UACC-257 melanoma and 63.1% in the test on M14 melanoma.
On to `O=c1ccc(N=Nc2ccc([N+](=O)[O-])cc2)ccc1O`, for which the growth is 2.17% (active) in the test with NCI-H23 lung; 16.6% with NCI-H226 lung; 17.6% in the test with NCI-H322M lung; 33% in the test with HOP-62 NSCLC; 17.8% in the test on NCI-H460 lung; 47.5% in the test with HOP-92 NSCLC. For the same compound, the growth was 14% with NCI-H522 lung; 31.5% with A549/ATCC NSCLC; 42.3% in the test with 786-0 renal; 16.7% in the test with COLO 205 colon; 38.4% in the test on DU-145 prostate; 13.7% in the test on K-562 leukemia. In addition, the growth with MALME-3M melanoma was 22.9%; in the test with MDA-MB-231 breast it was 13.9%; in the test with RXF 393 renal it was 46%; in the test on SF-268 CNS, 23.2%; with SF-295 CNS, 12.6%; with SF-539 CNS, 16.7%. The figures for the growth in the test on UACC-257 melanoma and in the test on M14 melanoma were 21.9% and 44.6%, respectively.
For the compound `Cc1nc(S(=O)(=O)c2ccccc2)c(S(=O)(=O)Cc2ccc([N+](=O)[O-])cc2)o1`, the growth in the test with NCI-H23 lung is 103%; with NCI-H226 lung it was 88%; in the test with NCI-H322M lung, 100%; in the test on HOP-62 NSCLC, 88.4%; in the test with NCI-H460 lung, 98.5%; in the test with HOP-92 NSCLC it was 83.1%. For the same compound, the growth was 68.8% with NCI-H522 lung; 97.6% in the test on A549/ATCC NSCLC; 89.1% in the test on 786-0 renal; 112% with COLO 205 colon; 91.3% with DU-145 prostate; 80.1% in the test with K-562 leukemia. For the same compound, the growth in the test with MALME-3M melanoma was 95.2%; in the test on MDA-MB-231 breast it was 98.1%; in the test on RXF 393 renal it was 93.2%; in the test on SF-268 CNS it was 89.2%; in the test on SF-295 CNS, 114%; in the test on SF-539 CNS, 104%. The results for the growth in the test on UACC-257 melanoma and in the test with M14 melanoma were 85.4% and 86.3%, respectively.
Consider `Nc1nc(-c2cccc3ccccc23)cc2ccccc12`, for which the growth is 11.1% in the test on NCI-H23 lung; -7.36% (active) with NCI-H226 lung; 46.5% with NCI-H322M lung; 13.7% in the test on HOP-62 NSCLC; 0.0786% (active) with NCI-H460 lung; 19% with HOP-92 NSCLC. Moreover, the growth in the test with NCI-H522 lung was -34.3% (active); in the test on A549/ATCC NSCLC, 28.7%; with 786-0 renal, 20.9%; with COLO 205 colon it was -18.4% (active); in the test with DU-145 prostate, 7.32% (active); with K-562 leukemia, -43.8% (active). Also, the growth in the test with MALME-3M melanoma is 82.2%; in the test with MDA-MB-231 breast, 20.7%; with RXF 393 renal, -4.3% (active); in the test with SF-268 CNS it was 23.7%; in the test on SF-295 CNS, -50.2% (active); in the test on SF-539 CNS, -35.9% (active). Further, the growth in the test on UACC-257 melanoma was 56.6%; in the test on M14 melanoma it was -29.5% (active).
As to `CN(C)c1ccc2nc3ccc(=[N+](C)C)c([N+](=O)[O-])c-3sc2c1`, the growth is 9.52% (active) in the test with NCI-H23 lung; 73.2% in the test with NCI-H226 lung; 42.2% in the test on NCI-H322M lung; 64.2% in the test with HOP-62 NSCLC; 25.3% in the test on NCI-H460 lung; 38.7% in the test with HOP-92 NSCLC. The growth in the test on NCI-H522 lung was 16.3%; with A549/ATCC NSCLC, 26.3%; in the test on 786-0 renal, 31.9%; in the test with COLO 205 colon, 20.3%; in the test with DU-145 prostate, 54%; in the test on K-562 leukemia, 23.8%. For the same compound, the growth with MALME-3M melanoma is 9.75% (active); in the test with MDA-MB-231 breast, 2.84% (active); in the test on RXF 393 renal, 79.7%; in the test with SF-268 CNS it was 33.4%; with SF-295 CNS it was -1.42% (active); in the test with SF-539 CNS, 36.6%. The growth with UACC-257 melanoma is 12.8%; in the test with M14 melanoma, 9.93% (active).
Take `CCOc1c(B(O)O)cccc1-c1nc2ccc3[nH]ncc3c2c2c1CCCC2`: the growth was 60.1% with NCI-H23 lung; 54.3% in the test on NCI-H226 lung; 109% with NCI-H322M lung; 48.3% in the test on HOP-62 NSCLC; 42.1% with NCI-H460 lung; 33.5% in the test on HOP-92 NSCLC. The growth was 55.2% in the test on NCI-H522 lung; 64.5% with A549/ATCC NSCLC; 47.7% in the test with 786-0 renal; 48.6% with COLO 205 colon; 66.9% with DU-145 prostate; 63.4% in the test on K-562 leukemia. Also, the growth is 101% in the test with MALME-3M melanoma; 33.9% in the test with MDA-MB-231 breast; -5.22% (active) with RXF 393 renal; 58.6% with SF-268 CNS; 59.3% with SF-295 CNS; 18.6% with SF-539 CNS. In addition, the figures for the growth in the test on UACC-257 melanoma and in the test on M14 melanoma were 135% and 120%, respectively.
